A short description of assay [1]: ATG_NFI_CIS: Attagene CIS-FACTORIAL HepG2 Assay for human Nuclear Factor I (NFI) (AID 2282989). The settings on record: HepG2 cis-regulatory reporter, NFI response element transcription; actives raise or lower the signal. In a few lines: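 Reporter transcription driven by endogenous transcription factors in HepG2 cells; 24 h treatment. Quantitation by labelled RT-PCR fragments on capillary electrophoresis, gain- or loss-of-signal relative to DMSO.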

Assay [2] deals with Myc proto-oncogene protein (Homo sapiens) (UniProt P01106). Briefly: ATG_Myc_CIS: Attagene CIS-FACTORIAL HepG2 Assay for human Myelocytomatosis (Myc) Proto-Oncogene Transcription Factor (AID 2282990). The settings on record: HepG2, Attagene cis-reporter transcription factor activity; actives raise or lower the signal. In a few lines:
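Fluorescence intensity of reporter-specific cDNA fragments, separated by capillary electrophoresis, gives the signal. Transfected HepG2 cells carrying cis-promoter reporter constructs are incubated with compound for 24 h; DMSO serves as baseline.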

The nature of assay [3]: ATG_NRF2_ARE_CIS: Attagene CIS-FACTORIAL HepG2 Assay for human Nuclear Factor Erythroid 2 Related Factor 2 (NFR2) response to Antioxidant Response Elements (ARE) (AID 2282992).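 For AC50: reporter mRNA level measured by RT-PCR and capillary electrophoresis fluorescence.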 The settings on record: HepG2 Attagene ARE/NRF2 reporter, transcription factor activity; actives raise or lower the signal. The essentials: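 Endogenous transcription factor activity in human liver HepG2 cells is tracked via a cis-element-driven reporter within a multiplexed set. mRNA induction is read by RT-PCR and capillary electrophoresis after 24 h, with DMSO as baseline.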

Assay [4] can be described thus: ATG_Oct_MLP_CIS: Attagene CIS-FACTORIAL HepG2 Assay for human Octamer-Binding Transcription Factor (Oct) (AID 2282993). The note with it: HepG2 Attagene cis-factorial Oct reporter, mRNA; actives raise or lower the signal. The essentials: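 Transfected HepG2 cells, 24 h treatment. Reporter mRNA quantified by RT-PCR–capillary electrophoresis; bidirectional fitting against DMSO.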

For assay [5], the target named is Cellular tumor antigen p53 (Homo sapiens) (UniProt P04637). The assay can be described thus: ATG_p53_CIS: Attagene CIS-FACTORIAL HepG2 Assay for human p53 Transcription Factor (AID 2282994). The note with it: HepG2 p53 cis-element reporter, Attagene mRNA; actives raise or lower the signal. In a few lines: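 Steps: transfect HepG2 with multiplexed cis reporter constructs; dose chemicals 24 h; extract RNA, reverse-transcribe, PCR-amplify reporter sequences; FAM-label, HpaI-digest, resolve fragments by CE. Activity fitted both directions relative to DMSO.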
Chain of Cellular tumor antigen p53 (Homo sapiens) (P04637 whole entry, looked up, the tested form may be a part): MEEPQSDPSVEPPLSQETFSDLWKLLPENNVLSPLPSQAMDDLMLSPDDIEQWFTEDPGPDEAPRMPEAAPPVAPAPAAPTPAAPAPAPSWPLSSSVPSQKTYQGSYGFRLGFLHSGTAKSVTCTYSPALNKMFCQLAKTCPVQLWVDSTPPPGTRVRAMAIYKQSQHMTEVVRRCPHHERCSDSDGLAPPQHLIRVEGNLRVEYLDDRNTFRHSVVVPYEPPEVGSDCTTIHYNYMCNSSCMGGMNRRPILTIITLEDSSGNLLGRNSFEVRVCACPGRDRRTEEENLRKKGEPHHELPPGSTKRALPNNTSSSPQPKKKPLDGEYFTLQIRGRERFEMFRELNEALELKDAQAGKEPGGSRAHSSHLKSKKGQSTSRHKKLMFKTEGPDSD

The target of assay [6] is Nuclear receptor subfamily 1 group I member 2 (Homo sapiens) (UniProt O75469). The assay can be described thus: ATG_PXR_TRANS: Attagene TRANS-FACTORIAL HepG2 Assay for human Pregnane X Receptor (PXR) (AID 2283008; active = hit-call score of the fitted dose curve at least 0.9, where 1 is the maximum). In a few lines:
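HepG2 transfected (FuGene 6) with GAL4-UAS reporter units + PXR-Gal4 chimera; dosed 24 h. Total RNA → oligo(dT) RT → PCR → 6-FAM primer extension → HpaI cut → CE. Gain-of-signal vs DMSO.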

The target of assay [7] is human Retinoic Acid Receptor gamma (RARg), RARG (gene 5916) (UniProt P13631). The assay can be described thus: ATG_RARg_TRANS: Attagene TRANS-FACTORIAL HepG2 Assay for human Retinoic Acid Receptor gamma (RARg) (AID 2283009; active = hit-call score of the fitted dose curve at least 0.9, where 1 is the maximum). In a few lines:
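TRANS format measured activity of exogenous NR-GAL4 fusion (RARg) in transfected HepG2 liver cells after 24 h dosing. Induced reporter RNA was detected by RT-PCR/capillary electrophoresis fluorescence, analysed in the positive direction against DMSO.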

The target in assay [8] is human Peroxisome Proliferator-activated Receptor alpha (PPARa), PPARA (gene 5465) (UniProt Q07869). The assay can be described thus: ATG_PPARa_TRANS: Attagene TRANS-FACTORIAL HepG2 Assay for human Peroxisome Proliferator-activated Receptor alpha (PPARa) (AID 2283001; active = hit-call score of the fitted dose curve at least 0.9, where 1 is the maximum;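 for AC50: potency for gain of reporter signal over DMSO so agonist or activator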). In a few lines: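 HepG2, transient MRTU transfection, 24 h treatment. RT-PCR → FAM labelling → capillary electrophoresis. Fit vs DMSO, positive direction.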
Chain of human Peroxisome Proliferator-activated Receptor alpha (PPARa), PPARA (gene 5465) (Q07869 whole entry, looked up): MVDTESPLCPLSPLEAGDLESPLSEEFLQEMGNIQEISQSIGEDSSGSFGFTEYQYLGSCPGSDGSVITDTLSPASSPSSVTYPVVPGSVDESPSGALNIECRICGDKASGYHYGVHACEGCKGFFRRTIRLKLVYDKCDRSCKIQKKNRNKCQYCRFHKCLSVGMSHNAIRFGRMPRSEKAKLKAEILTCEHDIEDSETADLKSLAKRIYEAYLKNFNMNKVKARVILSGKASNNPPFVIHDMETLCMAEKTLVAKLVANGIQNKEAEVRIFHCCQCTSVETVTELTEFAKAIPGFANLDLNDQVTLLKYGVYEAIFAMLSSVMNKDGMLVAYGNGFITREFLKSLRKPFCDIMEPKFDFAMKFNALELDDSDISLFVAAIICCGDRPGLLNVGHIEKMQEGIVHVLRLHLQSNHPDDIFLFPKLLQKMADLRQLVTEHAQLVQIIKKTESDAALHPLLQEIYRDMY

Assay [9] has as its target Peroxisome proliferator-activated receptor gamma (Homo sapiens) (UniProt P37231). Briefly: ATG_PPARg_TRANS: Attagene TRANS-FACTORIAL HepG2 Assay for human Peroxisome Proliferator-activated Receptor-gamma (PPARg) (AID 2283007; active = hit-call score of the fitted dose curve at least 0.9, where 1 is the maximum). In a few lines: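 Endpoint reflects upward reporter mRNA change versus DMSO controls. Setup: transiently transfected HepG2, GAL4-UAS reporters driven by chimeric NR-Gal4, 24 h incubation, RT-PCR with capillary electrophoresis read-out.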

The target of assay [10] is human Peroxisome Proliferator-activated Receptor delta (PPARd), PPARD (gene 5467) (UniProt Q03181). Briefly: ATG_PPARd_TRANS: Attagene TRANS-FACTORIAL HepG2 Assay for human Peroxisome Proliferator-activated Receptor delta (PPARd) (AID 2283002; active = hit-call score of the fitted dose curve at least 0.9, where 1 is the maximum). In a few lines: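 Fluorescence from capillary electrophoresis of labelled RT-PCR reporter fragments gives the signal; DMSO sets baseline. Cells: HepG2 transiently carrying GAL4-UAS reporter units plus chimeric nuclear receptor-Gal4 proteins, exposed to chemicals for 24 h.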
Chain of human Peroxisome Proliferator-activated Receptor delta (PPARd), PPARD (gene 5467) (Q03181 whole entry, looked up, the tested form may be a part): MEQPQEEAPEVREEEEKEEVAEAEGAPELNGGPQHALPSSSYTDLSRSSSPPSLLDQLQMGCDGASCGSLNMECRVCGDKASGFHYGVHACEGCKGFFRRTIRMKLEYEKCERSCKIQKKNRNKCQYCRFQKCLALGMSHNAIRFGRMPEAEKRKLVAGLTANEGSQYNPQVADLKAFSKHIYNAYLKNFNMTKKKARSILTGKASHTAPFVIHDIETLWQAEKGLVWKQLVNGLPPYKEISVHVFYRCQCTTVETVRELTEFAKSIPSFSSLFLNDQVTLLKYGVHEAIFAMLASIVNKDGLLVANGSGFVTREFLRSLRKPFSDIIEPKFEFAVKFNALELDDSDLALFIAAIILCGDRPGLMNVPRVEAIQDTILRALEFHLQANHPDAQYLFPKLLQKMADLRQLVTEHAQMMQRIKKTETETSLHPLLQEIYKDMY

Assay [11] has as its target human Retinoic Acid Receptor beta (RARb), RARB (gene 5915) (UniProt P10826). The assay can be described thus: ATG_RARb_TRANS: Attagene TRANS-FACTORIAL HepG2 Assay for human Retinoic Acid Receptor beta (AID 2283004; active = hit-call score of the fitted dose curve at least 0.9, where 1 is the maximum). The essentials: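 HepG2 cells transiently transfected with multiplexed GAL4-UAS reporter units expressing chimeric NR–Gal4 fusions; 24 h compound exposure. Reporter mRNA quantified by RT-PCR, 6-FAM labelling, HpaI digestion and capillary electrophoresis; gain-of-signal fitted against DMSO baseline.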

Assay [12] concerns the target human RAR-related Orphan Receptor beta (RORb), RORB (gene 6096) (UniProt Q92753). The assay can be described thus: ATG_RORb_TRANS: Attagene TRANS-FACTORIAL HepG2 Assay for human RAR-related Orphan Receptor beta (RORb) (AID 2283010; active = hit-call score of the fitted dose curve at least 0.9, where 1 is the maximum). The essentials: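 Transfect HepG2 with multiple GAL4-UAS reporter transcription units; dose chemicals for 24 h; isolate RNA, reverse-transcribe and PCR-amplify reporter sequences; label, digest and resolve fragments by capillary electrophoresis; fit increases relative to DMSO.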

The target of assay [13] is Retinoic acid receptor alpha (Homo sapiens) (UniProt P10276). The assay can be described thus: ATG_RARa_TRANS: Attagene TRANS-FACTORIAL HepG2 Assay for human Retinoic Acid Receptor alpha (RARa) (AID 2283005; active = hit-call score of the fitted dose curve at least 0.9, where 1 is the maximum). In a few lines: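 HepG2 transiently transfected with multiplex GAL4-UAS reporter units including a human RARa–GAL4 chimera; 24 h compound exposure. Reporter mRNA quantified by RT-PCR, 6-FAM labeling and capillary electrophoresis; gain of signal versus DMSO.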
Chain of Retinoic acid receptor alpha (Homo sapiens) (P10276 whole entry, looked up, the tested form may be a part): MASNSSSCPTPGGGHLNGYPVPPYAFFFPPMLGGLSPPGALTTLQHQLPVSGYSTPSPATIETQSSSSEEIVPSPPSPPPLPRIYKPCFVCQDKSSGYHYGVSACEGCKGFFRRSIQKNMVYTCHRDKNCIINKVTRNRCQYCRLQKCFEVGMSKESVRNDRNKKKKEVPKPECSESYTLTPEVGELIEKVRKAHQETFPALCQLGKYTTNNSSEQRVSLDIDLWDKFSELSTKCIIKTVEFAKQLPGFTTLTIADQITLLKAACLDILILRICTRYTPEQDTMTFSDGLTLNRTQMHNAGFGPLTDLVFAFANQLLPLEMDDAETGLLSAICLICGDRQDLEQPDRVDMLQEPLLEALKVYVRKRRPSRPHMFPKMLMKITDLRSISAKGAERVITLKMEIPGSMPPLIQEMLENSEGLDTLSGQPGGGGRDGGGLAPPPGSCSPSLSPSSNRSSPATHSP

In general, AC50 refers to the midpoint of the concentration-response curve, whichever way the signal moves.

Molecules are shown by their SMILES. Inconclusive results are not listed. Calls of active or inactive are those of the source. Rule for the calls, unless noted: active = hit-call score of the fitted dose curve at least 0.9, where 1 is the maximum; inactive = score below 0.9.

Chain of human RAR-related Orphan Receptor beta (RORb), RORB (gene 6096) (Q92753 whole entry, looked up, the tested form may be a part): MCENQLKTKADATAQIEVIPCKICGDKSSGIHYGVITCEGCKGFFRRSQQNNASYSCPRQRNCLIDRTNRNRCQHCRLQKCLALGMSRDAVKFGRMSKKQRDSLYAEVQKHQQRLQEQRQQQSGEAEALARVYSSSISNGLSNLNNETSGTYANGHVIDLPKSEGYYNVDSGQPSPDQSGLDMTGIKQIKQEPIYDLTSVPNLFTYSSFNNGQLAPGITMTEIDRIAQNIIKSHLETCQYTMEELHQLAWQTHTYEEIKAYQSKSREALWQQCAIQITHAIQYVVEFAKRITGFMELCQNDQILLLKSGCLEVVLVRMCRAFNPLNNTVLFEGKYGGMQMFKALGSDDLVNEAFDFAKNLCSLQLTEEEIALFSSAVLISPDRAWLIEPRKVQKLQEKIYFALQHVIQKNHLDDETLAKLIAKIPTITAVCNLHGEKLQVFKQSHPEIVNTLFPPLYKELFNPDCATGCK
Chain of human Retinoic Acid Receptor beta (RARb), RARB (gene 5915) (P10826 whole entry, looked up, the tested form may be a part): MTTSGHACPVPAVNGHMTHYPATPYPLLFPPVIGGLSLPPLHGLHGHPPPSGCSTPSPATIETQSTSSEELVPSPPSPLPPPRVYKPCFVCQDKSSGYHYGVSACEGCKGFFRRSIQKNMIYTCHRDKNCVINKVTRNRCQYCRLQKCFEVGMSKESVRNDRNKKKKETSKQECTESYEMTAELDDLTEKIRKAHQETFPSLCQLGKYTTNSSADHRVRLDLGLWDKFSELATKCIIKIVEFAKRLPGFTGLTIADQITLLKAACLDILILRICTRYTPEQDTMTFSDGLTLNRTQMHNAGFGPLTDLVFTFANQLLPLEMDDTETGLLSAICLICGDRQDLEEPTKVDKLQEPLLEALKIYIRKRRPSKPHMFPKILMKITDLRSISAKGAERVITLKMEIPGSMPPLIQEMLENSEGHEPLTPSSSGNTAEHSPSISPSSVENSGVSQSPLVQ
Chain of human Retinoic Acid Receptor gamma (RARg), RARG (gene 5916) (P13631 whole entry, looked up, the tested form may be a part): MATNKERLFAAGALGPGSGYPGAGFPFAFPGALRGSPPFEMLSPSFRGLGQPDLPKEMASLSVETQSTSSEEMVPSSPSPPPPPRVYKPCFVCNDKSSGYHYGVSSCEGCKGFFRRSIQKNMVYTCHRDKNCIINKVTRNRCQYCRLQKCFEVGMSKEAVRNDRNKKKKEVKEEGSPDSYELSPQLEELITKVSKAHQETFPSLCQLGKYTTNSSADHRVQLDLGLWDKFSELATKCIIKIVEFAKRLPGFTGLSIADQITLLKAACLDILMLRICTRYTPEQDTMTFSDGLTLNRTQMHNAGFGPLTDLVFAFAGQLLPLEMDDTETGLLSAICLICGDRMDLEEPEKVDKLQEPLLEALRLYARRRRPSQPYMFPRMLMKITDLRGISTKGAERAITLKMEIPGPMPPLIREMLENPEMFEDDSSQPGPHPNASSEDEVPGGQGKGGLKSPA
Chain of Myc proto-oncogene protein (Homo sapiens) (P01106 whole entry, looked up, the tested form may be a part): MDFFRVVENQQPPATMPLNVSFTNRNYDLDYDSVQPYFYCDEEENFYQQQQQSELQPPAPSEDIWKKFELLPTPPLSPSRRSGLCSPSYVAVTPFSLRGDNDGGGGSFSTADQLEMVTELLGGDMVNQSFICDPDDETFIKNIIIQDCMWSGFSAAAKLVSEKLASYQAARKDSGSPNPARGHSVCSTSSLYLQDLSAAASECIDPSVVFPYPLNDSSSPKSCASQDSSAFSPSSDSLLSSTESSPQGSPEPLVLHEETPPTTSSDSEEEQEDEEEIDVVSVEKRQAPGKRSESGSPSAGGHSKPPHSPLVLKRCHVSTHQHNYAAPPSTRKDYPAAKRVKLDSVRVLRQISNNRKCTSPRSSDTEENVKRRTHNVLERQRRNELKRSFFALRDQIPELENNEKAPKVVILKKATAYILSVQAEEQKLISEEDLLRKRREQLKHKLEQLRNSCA
Chain of Peroxisome proliferator-activated receptor gamma (Homo sapiens) (P37231 whole entry, looked up, the tested form may be a part): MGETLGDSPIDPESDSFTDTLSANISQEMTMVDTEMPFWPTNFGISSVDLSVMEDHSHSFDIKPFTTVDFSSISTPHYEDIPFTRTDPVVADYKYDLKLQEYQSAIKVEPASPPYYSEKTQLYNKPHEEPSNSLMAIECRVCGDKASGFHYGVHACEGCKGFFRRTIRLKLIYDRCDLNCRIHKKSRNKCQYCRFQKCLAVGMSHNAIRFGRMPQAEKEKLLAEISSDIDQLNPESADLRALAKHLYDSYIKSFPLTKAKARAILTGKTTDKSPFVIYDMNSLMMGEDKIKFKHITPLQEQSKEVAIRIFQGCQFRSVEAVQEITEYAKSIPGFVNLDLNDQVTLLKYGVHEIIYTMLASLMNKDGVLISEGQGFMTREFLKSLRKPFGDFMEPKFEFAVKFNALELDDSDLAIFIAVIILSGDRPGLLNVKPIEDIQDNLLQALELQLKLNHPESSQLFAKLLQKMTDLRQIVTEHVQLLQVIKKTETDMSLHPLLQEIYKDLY
Chain of Nuclear receptor subfamily 1 group I member 2 (Homo sapiens) (O75469 whole entry, looked up, the tested form may be a part): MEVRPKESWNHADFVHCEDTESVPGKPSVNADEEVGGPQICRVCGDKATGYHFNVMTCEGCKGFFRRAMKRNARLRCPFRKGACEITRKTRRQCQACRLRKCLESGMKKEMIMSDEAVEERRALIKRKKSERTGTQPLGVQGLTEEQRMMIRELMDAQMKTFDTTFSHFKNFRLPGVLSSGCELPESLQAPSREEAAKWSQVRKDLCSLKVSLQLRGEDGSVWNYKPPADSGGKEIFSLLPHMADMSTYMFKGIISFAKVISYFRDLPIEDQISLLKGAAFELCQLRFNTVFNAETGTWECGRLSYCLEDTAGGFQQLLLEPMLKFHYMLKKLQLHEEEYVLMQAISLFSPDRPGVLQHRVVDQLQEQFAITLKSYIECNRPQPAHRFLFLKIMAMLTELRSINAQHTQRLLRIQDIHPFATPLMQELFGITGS

For `NNC(=O)c1cccc(C(=O)NN)c1`, the outcome in [1], in assay [2], in assay [3], in assay [4], in assay [5] and in [6] was inactive. In addition, in assay [7], the result was inactive.
Take `C=C(C)C(=O)OCCOc1ccccc1`: the result in [1], in [2], in assay [4], in assay [8] and in [6] was inactive. In addition, the AC50 in assay [3] is 67.1 µM (active); in assay [9], 28.5 µM (active).
Regarding `Nc1ccc2cc3ccccc3cc2c1`, the result in [1], in assay [2], in assay [4], in [8], in assay [10] and in [11] was inactive. For the same compound, the outcome in assay [6], in [7] and in assay [12] was inactive. For the same compound, the AC50 in assay [3] was 47 µM (active); in [9], 26.8 µM (active).
For the compound `CC(=O)Oc1ccc(C(C)=O)cc1`, the result in [1], in assay [2], in assay [3], in assay [4], in assay [8] and in assay [7] was inactive. Besides, in assay [12], the compound was called inactive.
For `CNC(=S)N(C)C`, the compound was classed as inactive in assay [1], in assay [2], in [3], in assay [4], in assay [5] and in assay [13]. For the same compound, the compound was classed as inactive in assay [9] and in assay [6].
Regarding `CCCCC(CC)CCC(CC(C)C)OS(=O)(=O)O` (stereo not given), the compound was called inactive in assay [1], in [2], in [4], in assay [5] and in assay [12]. The AC50 in assay [3] is 100 µM (active); in [6], 5.35 µM (active).
For `CC=CC(=O)N(CC)c1ccccc1C`, the compound was classed as inactive in assay [1], in assay [2], in assay [3], in assay [4], in assay [5] and in assay [11]. Also, the call in [12] was inactive.
Turning to `NCCCN1CCN(CCCN)CC1`, the result in assay [1], in assay [2], in [4], in assay [10], in [13] and in [6] was inactive. The result in [7] and in [12] was inactive. In addition, in assay [3], the AC50 is 81.2 µM (active).
Consider `O=c1n(CCO)c(=O)n(CCO)c(=O)n1CCO`, for which the result in assay [1], in assay [2], in assay [3], in [4], in [5] and in assay [11] was inactive. Besides, the outcome in assay [13], in [7] and in [12] was inactive.
As for `Cn1c([N+](=O)[O-])cnc1COC(N)=O`, the call in assay [1], in assay [2], in assay [3], in [4], in assay [5] and in [13] was inactive.
In the case of `C[Si](C)O[Si](C)(C)O[Si](C)(C)O[Si](C)C`, the call in assay [1], in assay [2], in [3], in assay [4], in assay [5] and in assay [11] was inactive. For the same compound, the call in [9], in [6] and in assay [7] was inactive.
For the compound `Oc1ccc(Cl)cc1Cc1cc(Cl)ccc1O`, the AC50 was 5.83 µM (active) in [1]; 2.75 µM (active) in assay [3]; 7.99 µM (active) in assay [4]; 6.86 µM (active) in assay [8]; 4.51 µM (active) in assay [9]; 2.94 µM (active) in assay [6]. Besides, the compound was called inactive in [2] and in [10].

Values taken from PubChem BioAssay (EPA / NIEHS).
